Rows were chosen to be rich in hits. Some 5.3% of all compounds tested hit in one or more screens of this group.
HP1b binding inh: blocks HP1-beta chromodomain binding to methylated histone tails. P83916. AlphaScreen HP1-beta / biotin-H3K9me3 peptide binding. Potency, µM (doses to about 114 µM), for the others: at the highest dose activity change, negative = inhibition, most hits filed as inhibitors. actives 0.56% (n = 390,000); note: potency is the fitted concentration of half-maximal effect; nearly all actives have a fitted effect of over 70% in size
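HP1-beta protein (50 nM final) preincubated 30 min at room temperature with biotinylated H3(1-18)K9me3 peptide (50 nM) in PBS pH 7.4, 0.01% Tween-20, then compound added for 30 min. AlphaScreen streptavidin donor/nickel chelate acceptor beads (10 ug/mL final), 30 min dark, luminescence read.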
JMJD2A Tudor inh: inhibitors of human JMJD2A Tudor domain; O75164; AlphaScreen JMJD2A-Tudor / H3K4me3 peptide binding; Potency, µM (doses to about 114 µM), for the others: top-dose activity change, negative = inhibition, most hits filed as inhibitors; actives 4.4% (n = 390,000); AID 504339; note: potency is the fitted concentration of half-maximal effect; % is set by controls: 0 for no effect and ±100 for the full control effect; nearly all actives have a fitted effect of over 50% in size
TDP1 block: blocks human tyrosyl-DNA phosphodiesterase 1. recombinant TDP1, AlphaScreen DNA substrate cleavage. Potency, µM (doses to about 130 µM), inactives show at the top dose activity change, negative = inhibition, most hits filed as inhibitors. actives 0.28% (n = 350,000); note: potency is the fitted concentration of half-maximal effect; % is set by controls: 0 for no effect and ±100 for the full control effect; nearly all actives have a fitted effect of over 40% in size
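Compounds were preincubated with Tdp1 (1 nM final) for 15 min at room temperature before substrate (15 nM final) started a 5 min reaction; beads (10 ug/ml final) were then added for 10 min before AlphaScreen detection.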
CtBP-E1A inh: blocks the CtBP interaction with E1A | AlphaScreen GST-E1A/His-CtBP binding, 1536-well; active compounds read low | activity change, % (test concentration not listed) | actives 0.49% (n = 340,000) | AID 651724; in the data active = activity change below about -65%; inconclusive = mostly about -30% to -63%; note: % is set by controls: 0 for no effect and ±100 for the full control effect
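GST-E1A and His-tagged CtBP (125 nM each as 5X stock) were preincubated with pin-transferred compound for 2 h at 37 °C in the dark, then glutathione donor and nickel acceptor beads were added for 1 h before AlphaScreen reading.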
Six1-Eya2 blk: blocks human Six1 binding to Eya2; Q15475+O00167; activity change, % (no concentration beside the values); actives 0.56% (n = 360,000); AlphaScreen GST-Six1/His-Eya2 binding, biochemical; active compounds read low; in the data active = activity change below about -65%; inconclusive = mostly about -30% to -63%; note: % is set by controls: 0 for no effect and ±100 for the full control effect
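AlphaScreen luminescence read after one hour at 37 °C in darkness. Pin-transferred compounds met GST-Six1 and His-Eya2 protein (5X stock 250 nM/500 nM) plus glutathione donor and Ni-chelate acceptor beads (5X, 50 ug/mL).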
BAZ2B inh: BAZ2B (human) inhibition | AlphaScreen BAZ2B-H3K14Ac peptide displacement | AID 504333 | actives 4.4% (n = 360,000) | Q9UIF8 | Potency, µM (titrated, usually from 114 µM), for the others: at the top dose activity change, negative = inhibition, actives largely listed as inhibitors; note: potency is the fitted concentration of half-maximal effect; % is set by controls: 0 for no effect and ±100 for the full control effect; nearly all actives have a fitted effect of over 60% in size
Target sequence (Q9UIF8 whole entry, looked up): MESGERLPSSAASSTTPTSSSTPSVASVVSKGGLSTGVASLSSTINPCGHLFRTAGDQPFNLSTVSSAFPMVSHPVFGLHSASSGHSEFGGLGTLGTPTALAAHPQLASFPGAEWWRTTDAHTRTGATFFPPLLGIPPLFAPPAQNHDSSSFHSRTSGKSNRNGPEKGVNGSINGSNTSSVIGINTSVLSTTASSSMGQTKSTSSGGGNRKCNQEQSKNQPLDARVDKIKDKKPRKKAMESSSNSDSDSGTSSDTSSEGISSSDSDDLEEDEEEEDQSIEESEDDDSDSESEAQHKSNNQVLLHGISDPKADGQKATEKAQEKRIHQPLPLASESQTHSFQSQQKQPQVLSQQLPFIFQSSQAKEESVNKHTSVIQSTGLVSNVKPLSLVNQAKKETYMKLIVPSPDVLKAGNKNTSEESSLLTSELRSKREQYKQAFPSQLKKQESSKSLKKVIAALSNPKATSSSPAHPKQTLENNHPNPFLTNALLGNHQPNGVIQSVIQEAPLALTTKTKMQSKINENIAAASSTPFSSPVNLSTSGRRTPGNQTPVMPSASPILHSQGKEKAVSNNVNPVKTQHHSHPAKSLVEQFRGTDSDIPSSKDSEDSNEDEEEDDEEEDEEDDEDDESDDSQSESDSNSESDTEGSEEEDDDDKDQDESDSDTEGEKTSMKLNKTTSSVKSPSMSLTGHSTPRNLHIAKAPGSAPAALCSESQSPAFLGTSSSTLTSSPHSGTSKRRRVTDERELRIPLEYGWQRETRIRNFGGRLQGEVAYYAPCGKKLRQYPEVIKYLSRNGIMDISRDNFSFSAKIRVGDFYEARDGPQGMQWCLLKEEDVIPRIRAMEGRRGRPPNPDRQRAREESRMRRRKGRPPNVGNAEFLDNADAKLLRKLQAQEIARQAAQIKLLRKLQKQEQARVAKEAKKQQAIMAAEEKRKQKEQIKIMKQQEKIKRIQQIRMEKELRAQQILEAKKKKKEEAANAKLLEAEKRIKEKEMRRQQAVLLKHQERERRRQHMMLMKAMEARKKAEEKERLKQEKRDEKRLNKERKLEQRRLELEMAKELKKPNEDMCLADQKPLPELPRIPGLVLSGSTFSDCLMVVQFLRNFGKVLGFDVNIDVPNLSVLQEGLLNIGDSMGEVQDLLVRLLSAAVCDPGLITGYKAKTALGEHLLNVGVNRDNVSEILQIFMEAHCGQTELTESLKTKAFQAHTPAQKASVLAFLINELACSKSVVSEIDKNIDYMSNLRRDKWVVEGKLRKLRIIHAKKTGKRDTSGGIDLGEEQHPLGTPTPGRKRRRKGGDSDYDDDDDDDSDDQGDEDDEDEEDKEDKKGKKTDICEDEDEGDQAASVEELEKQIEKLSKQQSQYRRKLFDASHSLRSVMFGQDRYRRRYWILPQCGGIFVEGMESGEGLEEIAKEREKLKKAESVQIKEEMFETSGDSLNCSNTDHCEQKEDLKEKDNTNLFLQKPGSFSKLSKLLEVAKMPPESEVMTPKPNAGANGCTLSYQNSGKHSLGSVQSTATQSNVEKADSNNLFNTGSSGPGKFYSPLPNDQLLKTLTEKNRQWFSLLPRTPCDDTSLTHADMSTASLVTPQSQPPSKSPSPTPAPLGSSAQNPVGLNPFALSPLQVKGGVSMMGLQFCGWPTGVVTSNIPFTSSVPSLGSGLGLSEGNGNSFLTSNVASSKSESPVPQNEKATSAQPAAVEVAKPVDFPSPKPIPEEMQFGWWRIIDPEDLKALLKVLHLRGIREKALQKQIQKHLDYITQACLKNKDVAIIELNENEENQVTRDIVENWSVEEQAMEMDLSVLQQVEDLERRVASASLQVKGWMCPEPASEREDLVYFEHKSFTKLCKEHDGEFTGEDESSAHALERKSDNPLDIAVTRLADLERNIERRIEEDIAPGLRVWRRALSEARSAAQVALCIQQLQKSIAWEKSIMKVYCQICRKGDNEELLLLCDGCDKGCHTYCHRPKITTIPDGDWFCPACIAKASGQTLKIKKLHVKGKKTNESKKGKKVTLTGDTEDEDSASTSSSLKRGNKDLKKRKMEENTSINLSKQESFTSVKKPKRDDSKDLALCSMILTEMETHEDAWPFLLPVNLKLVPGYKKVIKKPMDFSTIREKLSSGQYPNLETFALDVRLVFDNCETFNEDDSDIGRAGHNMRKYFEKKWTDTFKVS
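Protein-peptide AlphaScreen: BAZ2B 50 nM, b-H3K14Ac 50 nM, 1x PBS pH 7.4 + 0.01% Tween-20. Preincubation 30 min RT; cpd 30 min RT (top 110 uM); beads 20 min RT, light-protected.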
* hit, by the source's call; ? = inconclusive; . = no result shown; [ ] = another dose, or the depositor's remark. Unless noted, calls come from the whole dose curve; as a rule, active = well fitted inhibition curve with a large enough effect; inconclusive = small, poorly fitted or top-dose-only effect; inactive = no such curve, though single readings can be large or run the other way.

SMILES | HP1b binding inh | JMJD2A Tudor inh | TDP1 block | CtBP-E1A inh | Six1-Eya2 blk | BAZ2B inh
CCCC12CN3CC(C)(CN(C1)C3c1ccc(CC)cc1)C2=O (stereo unspecified) | 68% | 8% | 2% | . | . | 4%
O=C1CCCC2=C1C1(CCCC1)N=C(Nc1nc3cc(Cl)ccc3o1)N2 | . | -21% | 0% | . | . | .
CNC(=O)C1CCC(Cn2c(=O)c3sccc3n(CC(=O)NCc3cccc(OC)c3)c2=O)CC1 (stereo unspecified) | 24% | -12% | 5% | . | . | -7%
CCOC(=O)C1CCCN(Cc2nc(N)nc(Nc3ccc(Cl)cc3)n2)C1 (stereo unspecified) | 32% | 18%[11.4 µM] | 7% | -11 | -7 | 50µM*
Cn1c(=O)c2[nH]c(=S)n(Cc3ccccc3)c2n(C)c1=O | ? | ? | . | -2 | 1 | .
CCc1c(Cl)nc(N)nc1Nc1ccccc1C | 4% | -11% | . | 5 | -1 | .
COc1ccc(-c2cc(-c3ccccc3)c(C#N)c(SCC(=O)O)n2)cc1 | 60% | 2% | . | -21 | -19 | .
C#CCOCCOCCOCCNc1nc(N2CCN(C(=O)CCCCCCCCCCNC(=O)[C@H](CO)n3cc(CCCSC)nn3)CC2)nc(N2CCN(C(=O)CCCCCCCCCCNC(=O)[C@H](CO)n3cc(CCCSC)nn3)CC2)n1 | 55% | -17% | -7% | 4 | 8 | 4%
O=C(Cc1ccc(Br)cc1)Nc1ccc(S(=O)(=O)NCC2CCCO2)cc1 (stereo unspecified) | -11% | 22µM* | -5% | 3 | 4 | -17%
Cc1ccc(NC(=O)CN(C)S(=O)(=O)c2ccc3c(c2)CCC(=O)N3)c(C)c1 | 25% | -12% | 2% | . | . | -13%
COc1ccc(-n2c(=O)c3c4c(sc3n3c(=S)[nH]nc23)CCCC4)cc1 | 6% | 56µM* | 7% | 7 | 4 | -7%
O=C(O)CSC1CC(=O)N(c2ccc(Cl)cc2)C1=O (stereo unspecified) | 32% | -29% | 2% | -5 | 2 | -26%
COc1ccc(Br)c(C(=O)Nc2cc3c(cc2N2CCOCC2)n(C)c(=O)n3C)c1 | 6% | -19% | 0% | . | . | 79µM*
COc1ccc(C2CC(=O)Oc3c(C(CCN4CCN(c5ccccc5)CC4)c4ccc(N(C)C)cc4)c(OC)cc(OC)c32)cc1 (stereo unspecified) | ? | 5µM* | 24% | ? | ? | 4.5µM*
c1csc(CNc2ncnc3cc(-c4ccc5c(c4)OCO5)ccc23)c1 | . | ? | -9% | . | . | .
O=C(Oc1ccc2ccccc2c1Cl)N1CCCCCC1 | 89% | 29% | . | 54 | 30 | 61%
COc1ccc(NC(=O)c2ccco2)cc1NC(=O)c1cccc(C)c1OC | -9% | 20µM* | 4% | . | . | ?
CSc1nc2sc3c(c2c(=O)n1-c1ccc(F)c(Cl)c1)CCN(C(C)=O)C3 | 14% | -15% | 9% | . | . | -1%
Cc1ccccc1NC(=O)c1ccc2[nH]c(C)c(C)c2c1 | -4% | -35% | 8% | . | . | -33%
Cc1nc(-c2ccc(Cl)cc2)sc1CCNC(=O)c1ccc(C(F)(F)F)cc1 | 10%[57 µM] | -6% | 5% | . | . | -2%
CCc1ccccc1NC(=O)c1ccc(F)c(S(=O)(=O)N2CCN(c3ccccc3OC)CC2)c1 | 16% | -12% | 3% | . | . | -5%
Cc1cc(NC(=O)c2cncc(Br)c2)n(-c2ccccn2)n1 | 29% | -6% | 0% | -2 | 9 | 50µM*
CC(C)CC(NS(=O)(=O)c1cccc(C(=O)O)c1)C(=O)O (stereo unspecified) | 37% | 1% | -1% | -4 | -4 | .
COC(=O)CCCSc1nccn1-c1ccccc1 | 27% | -18% | 3% | -3 | -1 | ?
CCN(CC)CCN(C)C1CCC(c2ccccc2)CC1 (stereo unspecified) | ? | 6.3µM* | 1% | -3 | -1 | 56µM*
SMILES | HP1b binding inh | JMJD2A Tudor inh | TDP1 block | CtBP-E1A inh | Six1-Eya2 blk | BAZ2B inh
O=C(O)CCCCCN1C(=O)C(O)=C(C(=O)/C=C/c2ccccc2)C1c1ccc2c(c1)OCO2 (stereo unspecified) | 19% | 22µM* | -8% | -6 | -13 | ?
C=CCn1c(SCC(=O)c2ccccc2)nnc1-c1cc2ccccc2o1 | 27% | -17% | 5% | 0 | 5 | -4%
Cc1cccc(NC(=O)c2sc3nc4c(cc3c2N)CN(C(C)C)CC4)c1 | -19% | 50µM* | 9% | . | . | ?
COc1ccc(C(=O)C[n+]2ccccc2C)cc1 | ? | 25µM* | 3% | 1 | -14 | -3%
Cc1cccc(NC(=O)C2CC(=O)n3cnnc3S2)c1 (stereo unspecified) | -46% | 35µM* | -5% | 5 | 9 | ?
COc1ccc(C(=O)Oc2c(CN3CCOCC3)cc(Cl)c3cccnc23)cc1 | 34% | ? | 5% | -65* | ? | 50µM*
CCN(CC)C(=O)c1c[nH]c2ccc(S(=O)(=O)Nc3cc(C)cc(C)c3)cc2c1=O | 54% | ? | 0% | -1 | -1 | 7%
Nc1nc(N)c(S(=O)(=O)c2ccccc2)c(Nc2ccc(F)cc2)n1 | 13% | -15% | 6% | . | . | -12%
Cc1ccc2nc3nc4ccc[nH]c4cc3c2c1 | . | . | 1%[21 µM] | . | . | .
COc1cccc(NC(=O)c2ccc(NC(=O)C3CC(=O)OC34CCCCC4)cc2)c1 (stereo unspecified) | 19% | -9% | 5% | -80* | ? | -12%
COc1ccc(CC(=O)OCC(=O)c2c(N)n(C)c(=O)n(C)c2=O)cc1OC | 27% | -15% | -1%[56.1 µM] | -4 | -3 | 48%
Oc1ccc(-c2csc(-c3cccnc3)n2)c(O)c1 | 22% | -24% | 5% | 2 | -20 | .
C=C1CCC(OC(C)=O)C2(C)CCC3C(C)C(=O)OC3C12O (stereo unspecified) | -2% | -6% | . | -12 | 12 | 4%
CNC(=O)NC(=S)NC(=O)c1ccc(OC)cc1 | 14% | 16µM* | -4% | 8 | -2 | -35%
CC#CC(=O)Nc1cc2c(Nc3ccc(F)c(Cl)c3)ncnc2cn1 | . | . | 11% | . | . | .
CC[N+]1(C)CCC(O)(c2ccc(OC)cc2)C(C(=O)c2ccc(OC)cc2)C1 (stereo unspecified) | -5% | 89µM* | . | 14 | 1 | .
COc1ccc(CC(=O)Nc2nnc3n2CCS3)cc1 | 17%[57 µM] | 56µM* | 3% | . | . | ?
COc1ccc(C(=O)NCc2ccc3c(c2)CCN3C(=O)c2ccncc2)cc1 | -8% | -21% | 4% | . | . | -4%
O=[N+]([O-])c1ccccc1/C=C/C=N/N1CCCCC1 | 50µM* | 18µM* | 12% | ? | -68* | 20µM*
O=C(O)CCCN1C(=O)/C(=C\C(Cl)=C\c2ccccc2)SC1=S | ? | 50µM* | . | -6 | -15 | 50µM*

Bioassay records (PubChem)
